This passage reports composite z-score and z-score results from PubChem BioAssay.

Test [1] can be described thus: binders of probe aFSTL3 on microarray, primary screen, stem cell growth factor project, biochemical, small-molecule microarray, fluorescence 635/667 (AID 1064).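 Further: measures binding of the biotinylated anti-FSTL3 antibody to printed compounds.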 As to conditions: higher = more signal.
Test [2] in a line: binders from COS7 lysate, DM2A8 probe, primary screen, torsin A project, cell lysate, small-molecule microarray, fluorescence 635/667 (AID 1065). The settings on record: higher = more signal, COS7 lysate expressing mutant human TOR1A.
Test [3] in a line: binders of probe aFGF2 on microarray, primary screen, stem cell growth factor project, biochemical, small-molecule microarray, fluorescence 635/667 (AID 1067).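 Further: measures binding of biotinylated aFGF2 protein to printed compounds on slides; z-score merges feature fluorescence and signal-to-noise across triplicate slides.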 The settings on record: higher = more signal.
Test [4] is described as follows: binders of probe aFGF10 on microarray, primary screen, stem cell growth factor project, biochemical, small-molecule microarray, fluorescence 635/667 (AID 1071).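 Further: score merges 667 nm spot intensity and signal to noise from triplicate slides.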 The settings on record: higher = more signal.
The target in test [5] is Neurogenic locus notch homolog protein 2 (Homo sapiens) (UniProt Q04721). Put plainly: Notch2 binders on small-molecule microarrays, primary screen, biochemical, small-molecule microarray, 635 nm fluorescence, stem cell growth factors (AID 1073). The settings on record: Notch2 binding, higher = more signal.
Test [6] concerns the target Pro-neuregulin-1, membrane-bound isoform (Homo sapiens) (UniProt Q02297). Put plainly: NRG1 binders on small-molecule microarrays, primary screen, psychiatric disease protein project, biochemical, small-molecule microarray, fluorescence 635/667 (AID 1075).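 Further: score combines 667 nm spot fluorescence with signal to noise.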 The settings on record: NRG1 binding, 635 nm fluorescence, higher = more signal.
Test [7] concerns Neuregulin-1 EGF-like domain. Put plainly: binders of neuregulin-1 EGF-like domain, primary screen, biochemical, small-molecule microarray, 635 nm fluorescence (AID 1081).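 Further: binding of the protein to compounds printed on small-molecule microarray slides.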 The settings on record: small-molecule microarray binding, higher = more signal.
Test [8] is described as follows: FRG1 promoter luciferase signal modulators, primary screen, FRG1 inhibition for FSHD, cell-based, C2C12 myotubes, firefly/Renilla luciferase, luminescence (AID 1084). As to conditions: higher = more signal, called active from +8 up or from −8 down.
Test [9] is described as follows: binders of probe aFST on microarray, primary screen, stem cell growth factor project, biochemical, small-molecule microarray, fluorescence 635/667 (AID 1086).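 Further: score merges 667 nm fluorescence with signal-to-noise of each printed compound spot.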 As to conditions: higher = more signal.
Test [10] in a line: binders of probe aHhip on microarray, primary screen, stem cell growth factor project, biochemical, small-molecule microarray, fluorescence 635/667 (AID 1087).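 Further: score merges spot fluorescence at 667nm with spot signal to noise ratio.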 The settings on record: higher = more signal.

Each structure is given as a SMILES string. Calls of active or inactive are those of the source.

Sequence of Neurogenic locus notch homolog protein 2 (Homo sapiens) (Q04721 whole entry, looked up, canonical isoform): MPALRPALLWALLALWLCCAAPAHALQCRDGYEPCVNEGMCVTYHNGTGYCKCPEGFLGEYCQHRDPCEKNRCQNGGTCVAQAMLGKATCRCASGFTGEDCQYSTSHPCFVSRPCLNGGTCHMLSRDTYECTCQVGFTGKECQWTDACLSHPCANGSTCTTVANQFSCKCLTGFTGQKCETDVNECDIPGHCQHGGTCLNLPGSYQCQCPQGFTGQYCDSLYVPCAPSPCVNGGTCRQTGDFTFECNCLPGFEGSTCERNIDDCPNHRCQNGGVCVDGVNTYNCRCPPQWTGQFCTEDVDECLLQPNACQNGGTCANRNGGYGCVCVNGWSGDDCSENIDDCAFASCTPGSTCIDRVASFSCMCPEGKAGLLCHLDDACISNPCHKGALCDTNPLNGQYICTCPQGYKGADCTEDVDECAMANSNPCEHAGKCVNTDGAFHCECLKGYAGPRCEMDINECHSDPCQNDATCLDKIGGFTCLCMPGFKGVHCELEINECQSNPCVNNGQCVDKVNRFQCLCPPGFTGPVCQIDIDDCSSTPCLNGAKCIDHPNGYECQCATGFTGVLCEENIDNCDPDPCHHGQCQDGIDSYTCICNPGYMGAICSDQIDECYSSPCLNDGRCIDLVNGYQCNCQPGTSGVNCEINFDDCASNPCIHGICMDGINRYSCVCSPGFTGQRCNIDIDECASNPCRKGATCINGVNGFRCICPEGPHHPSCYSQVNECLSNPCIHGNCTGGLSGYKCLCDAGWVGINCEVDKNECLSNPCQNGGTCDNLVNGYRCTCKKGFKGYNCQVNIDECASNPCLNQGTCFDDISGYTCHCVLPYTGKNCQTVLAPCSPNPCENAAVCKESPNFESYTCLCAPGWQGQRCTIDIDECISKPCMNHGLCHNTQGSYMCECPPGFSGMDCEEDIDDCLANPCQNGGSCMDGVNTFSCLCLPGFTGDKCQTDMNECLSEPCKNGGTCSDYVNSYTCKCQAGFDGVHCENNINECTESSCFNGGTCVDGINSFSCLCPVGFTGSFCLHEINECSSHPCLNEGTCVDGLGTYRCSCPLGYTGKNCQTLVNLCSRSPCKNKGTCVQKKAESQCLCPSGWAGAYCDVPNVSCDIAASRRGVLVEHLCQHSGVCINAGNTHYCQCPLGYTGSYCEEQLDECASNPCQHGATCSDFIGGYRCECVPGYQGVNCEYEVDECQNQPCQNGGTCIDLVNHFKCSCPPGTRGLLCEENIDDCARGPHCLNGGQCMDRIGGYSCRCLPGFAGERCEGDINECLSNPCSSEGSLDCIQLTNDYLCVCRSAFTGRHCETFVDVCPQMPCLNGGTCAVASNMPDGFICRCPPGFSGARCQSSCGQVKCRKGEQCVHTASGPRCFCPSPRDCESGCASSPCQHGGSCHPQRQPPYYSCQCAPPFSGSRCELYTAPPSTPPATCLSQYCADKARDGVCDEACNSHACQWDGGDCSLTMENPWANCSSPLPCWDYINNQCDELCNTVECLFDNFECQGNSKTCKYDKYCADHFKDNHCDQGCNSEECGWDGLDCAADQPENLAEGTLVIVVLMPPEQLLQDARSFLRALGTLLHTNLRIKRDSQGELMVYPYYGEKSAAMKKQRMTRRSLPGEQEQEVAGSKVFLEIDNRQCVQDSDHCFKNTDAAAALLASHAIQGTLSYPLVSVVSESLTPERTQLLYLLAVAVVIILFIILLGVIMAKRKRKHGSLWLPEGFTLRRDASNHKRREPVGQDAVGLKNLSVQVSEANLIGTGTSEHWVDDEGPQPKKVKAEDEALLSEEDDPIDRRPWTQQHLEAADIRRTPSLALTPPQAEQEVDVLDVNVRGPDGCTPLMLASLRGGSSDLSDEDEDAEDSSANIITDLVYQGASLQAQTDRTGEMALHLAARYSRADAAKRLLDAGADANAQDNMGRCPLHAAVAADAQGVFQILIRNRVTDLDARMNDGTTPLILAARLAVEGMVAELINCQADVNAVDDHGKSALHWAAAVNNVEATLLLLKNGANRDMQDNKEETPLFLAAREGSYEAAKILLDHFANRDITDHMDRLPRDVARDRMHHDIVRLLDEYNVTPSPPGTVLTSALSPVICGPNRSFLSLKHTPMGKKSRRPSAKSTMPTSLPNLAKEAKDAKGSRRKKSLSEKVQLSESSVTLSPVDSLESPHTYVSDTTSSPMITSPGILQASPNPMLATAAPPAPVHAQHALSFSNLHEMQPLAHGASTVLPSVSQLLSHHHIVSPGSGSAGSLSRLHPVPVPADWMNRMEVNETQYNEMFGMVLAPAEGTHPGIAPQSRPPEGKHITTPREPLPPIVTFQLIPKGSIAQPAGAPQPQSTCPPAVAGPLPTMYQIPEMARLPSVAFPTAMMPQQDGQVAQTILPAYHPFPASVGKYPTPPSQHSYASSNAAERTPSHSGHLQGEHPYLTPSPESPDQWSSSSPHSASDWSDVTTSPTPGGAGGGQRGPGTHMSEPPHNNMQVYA
Sequence of Pro-neuregulin-1, membrane-bound isoform (Homo sapiens) (Q02297 whole entry, looked up, the tested form may be a part, canonical isoform): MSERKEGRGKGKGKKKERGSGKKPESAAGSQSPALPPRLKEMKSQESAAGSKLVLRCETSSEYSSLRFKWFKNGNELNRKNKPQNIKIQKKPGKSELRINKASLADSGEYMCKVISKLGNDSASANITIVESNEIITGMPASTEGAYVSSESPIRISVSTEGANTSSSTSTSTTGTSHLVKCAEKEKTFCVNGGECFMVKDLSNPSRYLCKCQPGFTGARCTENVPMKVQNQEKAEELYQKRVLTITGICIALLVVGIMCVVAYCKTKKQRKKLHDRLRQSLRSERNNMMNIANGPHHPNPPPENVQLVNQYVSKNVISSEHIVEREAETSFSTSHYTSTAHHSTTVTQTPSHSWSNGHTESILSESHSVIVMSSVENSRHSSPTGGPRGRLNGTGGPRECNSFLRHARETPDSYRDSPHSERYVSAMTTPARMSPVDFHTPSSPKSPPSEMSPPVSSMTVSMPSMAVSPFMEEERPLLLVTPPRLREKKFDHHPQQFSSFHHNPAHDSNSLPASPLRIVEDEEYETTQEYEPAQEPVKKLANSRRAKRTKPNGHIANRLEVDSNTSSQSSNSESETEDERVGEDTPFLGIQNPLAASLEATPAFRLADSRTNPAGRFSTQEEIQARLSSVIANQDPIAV

As for `O=C(CS)NCCCCCCNC(=O)[C@H]1C[C@H]2C(=O)NCC(=O)N2[C@H]1c1ccc(O)cc1`, the composite z-score is 0.249 in test [1]; -0.465 in test [2]; -0.137 in [3]; 0.263 in test [4]; -0.355 in [5]; 1.22 in [6]. In addition, the composite z-score was 1.32 in [7], -0.346 in [9] and 0.0201 in test [10]. In addition, in [8], the z-score is -0.348 (inactive).

In the case of `CC(C)CNC(=O)[C@@H]1c2ccccc2C(=O)N(Cc2cc(C(F)(F)F)cc(C(F)(F)F)c2)[C@H]1c1ccc(CO)cc1`, the composite z-score in test [1] is 0.491; in test [2], -0.249; in test [3], 0.071; in [4], -0.365; in test [5] it was -0.744; in [6], -0.27. In addition, the values for the composite z-score in [7], in [9] and in test [10] were 0.401, 0.0438 and 0.224, respectively. Besides, the z-score in test [8] is 0.53 (inactive).

Regarding `COC(=O)[C@@]1(Cc2ccccc2)N=C(c2ccc(OCCCO)cc2)O[C@H]1c1ccccc1N=[N+]=[N-]`, the composite z-score in [1] is 0.454; in [2], 2.86; in [3] it was -0.0667; in test [4] it was 0.123; in [5], 0.784; in [6] it was 0.657. Also, the composite z-score was 1.33 in [7], 0.0183 in test [9] and -0.201 in [10]. Further, the z-score in test [8] is 3.69 (inactive).

Regarding `CN(C)CCCCCCNC(=O)[C@H]1C[C@H]2C(=O)N[C@@H](CCCCN)C(=O)N2[C@H]1c1ccc(O)cc1`, the composite z-score in test [1] was determined as 3.42; in test [2], 2.29; in test [3], 0.762; in [4] it was 1.14; in test [5], 1.27; in [6], 2.51. For the same molecule, the results for the composite z-score in test [7], in [9] and in test [10] were 1.5, 3.49 and 1.84, respectively. Besides, the z-score in test [8] was 0.369 (inactive).

`N#Cc1ccc(NN2C(C(O)c3cccs3)C=CC3C(=O)N(c4ccccc4)C(=O)C32)cc1` (stereo not given): the composite z-score in [1] came out at 0.106; in test [2] it was 0.145; in [3], 0.0887; in [4], 0.546; in test [5], 1.47; in [6] it was 1.93. For the same molecule, the composite z-score in test [7] is 1.06; in test [9] it was 0.632; in test [10], -0.236. Besides, the z-score in test [8] is -0.911 (inactive).

With `COc1cc2c(cc1O)C(C)N(Cc1cccc(OC(F)(F)F)c1)CC2` (stereo not given), the composite z-score in [1] is 0.067; in test [2], -0.142; in [3] it was 0.139; in test [4] it was 0.953; in [5] it was 1.23; in test [6], 2.13. Besides, the figures for the composite z-score in test [7], in test [9] and in test [10] were 1.47, 0.226 and -0.205, respectively. In test [8], the z-score was 0.734 (inactive).

Regarding `COc1cccc(C(=O)O[C@H]2CC[C@]3(C)C4=C(CCC3C2(C)C)[C@]2(C)CC[C@H]([C@H](C)CCCC(C)C)[C@@]2(C)CC4)c1` (stereo not given in full), the composite z-score in test [1] is -0.526; in [2], 0.0024; in test [3], -0.0425; in [4] it was 0.366; in test [5] it was -0.87; in test [6], 0.103. For the same molecule, the composite z-score is 0.181 in test [7], 0.169 in [9] and 0.0722 in test [10]. Besides, the z-score in [8] is -1.06 (inactive).

As for `CCN(CC)c1ccc(N2CC=CC34O[C@@H]5/C=C\CCCOC(=O)C5[C@H]3C(=O)N(C(CO)C(C)C)[C@@H]4C2=O)cc1` (stereo not given in full), the composite z-score in [1] is 0.0964; in [2] it was -1.2; in test [3] it was -0.159; in test [4], -0.381; in test [5], -0.686; in [6], 1.78. Besides, the composite z-score in test [7] is 0.897; in test [9], -0.406; in [10] it was 0.0142. Also, in test [8], the z-score is 0.455 (inactive).

For the molecule `Cc1ccc(F)cc1S(=O)(=O)N[C@@H]1CCN(Cc2ccc(-c3ccccc3)cc2)C1`, the composite z-score was 0.111 in [1]; 0.504 in test [2]; -0.0894 in [3]; 1.04 in test [4]; 0.332 in test [5]; 0.0558 in [6]. In addition, the composite z-score was found to be 1.07 in test [7], 0.204 in test [9] and 0.107 in test [10]. Further, the z-score in test [8] was -1.72 (inactive).

In the case of `O=C1O[C@H](c2ccccc2)[C@H](c2ccccc2)N2[C@H]1[C@@H](C(=O)Nc1nc3ccccc3s1)[C@]1(C(=O)Nc3ccccc31)[C@H]2c1ccc(O)cc1`, the composite z-score in [1] was -0.423; in test [2], 0.108; in test [3] it was -0.0516; in test [4], 0.405; in test [5], 1.13; in test [6] it was 1.43. The composite z-score was 1.25 in [7], 0.521 in test [9] and -0.149 in test [10]. The z-score in test [8] was 0.678 (inactive).

On to `CCCCC=C[C@@H](NC(=O)c1ccc(C(=O)OC)cc1)c1ccccc1`, for which the composite z-score in [1] is 0.026; in test [2], 0.0108; in test [3], -0.116; in [4] it was 0.213; in test [5], 1.31; in test [6] it was 0.919. In addition, the figures for the composite z-score in [7], in [9] and in test [10] were 0.903, 0.474 and -0.189, respectively. Besides, the z-score in [8] is 1.86 (inactive).

For `CC1=C2[C@@H](CCc3ccccc3)OB(O)C[C@@H]2n2c(=O)n(-c3ccccc3)c(=O)n2C1`, the composite z-score in [1] is -0.388; in test [2], -0.214; in test [3] it was -0.132; in test [4], 0.203; in test [5] it was 0.889; in test [6], 0.537. The composite z-score was 1.04 in test [7], 0.156 in test [9] and -0.34 in [10]. Also, the z-score in test [8] was -2.85 (inactive).
